Assay results as given in PubChem BioAssay AID1159580 (chemical genetic matrix, 2015).
Screen size: about 5,500 compounds; about 2,000 (36%) were called active. Another 18% or so got no clear call; they are omitted. Cut-off read from the data, not from the text of the source: active = normalized growth mostly below about 0.91 (no sharp cut-off); inconclusive = no clear call, values can overlap the other calls; inactive = mostly above about 0.92. The list shows a part of the results.

Assay: chemical genetic growth profiling, strain panel (AID 1159580);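 note: tested at 20 µM; growth read once vehicle control cultures reached saturation at 30 °C; 1 = growth at the plate median or of vehicle wells; lower values mean less growth of the strain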
Conditions: growth OD

Measured: normalized growth

Clc1ccc(C(c2ccc(Cl)cc2)C(Cl)(Cl)Cl)cc1
inactive: S. cerevisiae deletion strains, locus YJR043C, strain POL32, active compounds read low 0.996 | S. cerevisiae deletion strains, locus YJR075W, strain HOC1, active compounds read low 1.01 | S. cerevisiae deletion strains, locus YKL009W, strain mrt4, active compounds read low 0.992 | S. cerevisiae deletion strains, locus YKL068W, active compounds read low 1.02 | S. cerevisiae deletion strains, locus YKL085W, strain MDH1 (second series), active compounds read low 1.01 | S. cerevisiae deletion strains, locus YKL085W, strain MDH1, active compounds read low 1.01 | S. cerevisiae deletion strains, locus YKL160W, strain elf1, active compounds read low 1.01 | S. cerevisiae deletion strains, locus YKL190W, strain CNB1, active compounds read low 0.996 | S. cerevisiae deletion strains, locus YKR001C, strain vps1, active compounds read low 0.997 | S. cerevisiae deletion strains, locus YKR026C, strain gcn3, active compounds read low 1.01 | S. cerevisiae deletion strains, locus YKR091W, strain srl3, active compounds read low 1 | S. cerevisiae deletion strains, locus YLL001W, strain dnm1, active compounds read low 1.02 | S. cerevisiae deletion strains, locus YLL026W, active compounds read low 1.01 | S. cerevisiae deletion strains, locus YLL041C, strain sdh2, active compounds read low 1.01 | S. cerevisiae deletion strains, locus YLR027C, strain aat2, active compounds read low 1.01 | S. cerevisiae deletion strains, locus YLR039C, strain RIC1, active compounds read low 1.05 | S. cerevisiae deletion strains, locus YLR058C, strain SHM2, active compounds read low 1.02 | S. cerevisiae deletion strains, locus YLR102C, strain apc9, active compounds read low 0.992 | S. cerevisiae deletion strains, locus YLR221C, strain rsa3, active compounds read low 1.01 | S. cerevisiae deletion strains, locus YLR258W, strain gsy2, active compounds read low 1.01 | S. cerevisiae deletion strains, locus YLR262C, strain YPT6 (second series), active compounds read low 0.985 | S. cerevisiae deletion strains, locus YLR262C, strain YPT6, active compounds read low 0.999 | S. cerevisiae deletion strains, locus YLR268W, strain sec22, active compounds read low 1 | S. cerevisiae deletion strains, locus YLR320W, strain mms22, active compounds read low 0.99 | S. cerevisiae deletion strains, locus YLR330W, strain CHS5, active compounds read low 1.02 | S. cerevisiae deletion strains, locus YLR342W, strain FKS1 (second series), active compounds read low 1.04 | S. cerevisiae deletion strains, locus YLR342W, strain FKS1, active compounds read low 1.01 | S. cerevisiae deletion strains, locus YLR357W, strain rsc2, active compounds read low 1.03 | S. cerevisiae deletion strains, locus YLR370C, strain arc18, active compounds read low 1.01 | S. cerevisiae deletion strains, locus YLR371W, strain rom2, active compounds read low 0.995 | S. cerevisiae deletion strains, locus YLR384C, strain iki3, active compounds read low 1 | S. cerevisiae deletion strains, locus YLR418C, strain cdc73, active compounds read low 0.984 | S. cerevisiae deletion strains, locus YML016C, strain PPZ1, active compounds read low 1.03 | S. cerevisiae deletion strains, locus YML032C, strain rad52, active compounds read low 0.992 | S. cerevisiae deletion strains, locus YML120C, strain ndi1, active compounds read low 0.997 | S. cerevisiae deletion strains, locus YML124C, strain tub3, active compounds read low 1 | S. cerevisiae deletion strains, locus YMR058W, strain fet3, active compounds read low 1.01 | S. cerevisiae deletion strains, locus YMR078C, strain ctf18, active compounds read low 0.991 | S. cerevisiae deletion strains, locus YMR125W, strain sto1, active compounds read low 1.01 | S. cerevisiae deletion strains, locus YMR129W, active compounds read low 1.01 | S. cerevisiae deletion strains, locus YMR205C, strain PFK2, active compounds read low 0.977 | S. cerevisiae deletion strains, locus YMR223W, strain ubp8, active compounds read low 0.991 | S. cerevisiae deletion strains, locus YMR231W, strain pep5, active compounds read low 1.01 | S. cerevisiae deletion strains, locus YMR263W, strain SAP30, active compounds read low 1.02 | S. cerevisiae deletion strains, locus YMR307W, strain GAS1, active compounds read low 0.918 | S. cerevisiae deletion strains, locus YNL067W, strain RPL9B, active compounds read low 1.01 | S. cerevisiae deletion strains, locus YNL071W, strain lat1, active compounds read low 1.02 | S. cerevisiae deletion strains, locus YNL128W, strain TEP1, active compounds read low 1.02 | S. cerevisiae deletion strains, locus YNL153C, strain GIM3, active compounds read low 1.02 | S. cerevisiae deletion strains, locus YNL209W, strain ssb2, active compounds read low 1 | S. cerevisiae deletion strains, locus YNL233W, strain BNI4, active compounds read low 1.01 | S. cerevisiae deletion strains, locus YNL248C, strain rpa49, active compounds read low 1 | S. cerevisiae deletion strains, locus YNL250W, strain rad50, active compounds read low 1 | S. cerevisiae deletion strains, locus YNL271C, strain bni1, active compounds read low 0.997 | S. cerevisiae deletion strains, locus YNL298W, strain CLA4, active compounds read low 1.02 | S. cerevisiae deletion strains, locus YNL307C, strain MCK1, active compounds read low 0.963 | S. cerevisiae deletion strains, locus YNL322C, strain KRE1 (second series), active compounds read low 1.01 | S. cerevisiae deletion strains, locus YNL322C, strain KRE1, active compounds read low 1.02 | S. cerevisiae deletion strains, locus YNR049C, strain mso1, active compounds read low 1.01 | S. cerevisiae deletion strains, locus YNR052C, strain pop2, active compounds read low 0.991 | S. cerevisiae deletion strains, locus YOL006C, strain TOP1, active compounds read low 1.02 | S. cerevisiae deletion strains, locus YOL012C, strain htz1 1.14 | S. cerevisiae deletion strains, locus YOL147C, strain pex11, active compounds read low 1 | S. cerevisiae deletion strains, locus YOR001W, strain rrp6, active compounds read low 1.01 | S. cerevisiae deletion strains, locus YOR061W, strain CKA2, active compounds read low 1.01 | S. cerevisiae deletion strains, locus YOR069W, strain VPS5, active compounds read low 1.01 | S. cerevisiae deletion strains, locus YOR070C, strain gyp1, active compounds read low 1.01 | S. cerevisiae deletion strains, locus YOR080W, strain dia2, active compounds read low 1.01 | S. cerevisiae deletion strains, locus YOR083W, strain WHI5, active compounds read low 1.01 | S. cerevisiae deletion strains, locus YOR106W, strain vam3, active compounds read low 0.988 | S. cerevisiae deletion strains, locus YOR136W, strain idh2, active compounds read low 0.99 | S. cerevisiae deletion strains, locus YOR144C, strain elg1, active compounds read low 1 | S. cerevisiae deletion strains, locus YOR184W, strain ser1, active compounds read low 0.982 | S. cerevisiae deletion strains, locus YOR265W, strain rbl2, active compounds read low 1.01 | S. cerevisiae deletion strains, locus YOR270C, strain vph1, active compounds read low 1.01 | S. cerevisiae deletion strains, locus YOR290C, strain snf2, active compounds read low 1 | S. cerevisiae deletion strains, locus YOR316C, strain cot1, active compounds read low 1.01 | S. cerevisiae deletion strains, locus YPL051W, strain arl3, active compounds read low 1 | S. cerevisiae deletion strains, locus YPL055C, strain LGE1, active compounds read low 0.989 | S. cerevisiae deletion strains, locus YPL078C, strain atp4, active compounds read low 1.01 | S. cerevisiae deletion strains, locus YPL106C, strain sse1, active compounds read low 1.03 | S. cerevisiae deletion strains, locus YPL240C, strain hsp82, active compounds read low 0.999 | S. cerevisiae deletion strains, locus YPL241C, strain CIN2, active compounds read low 1.02 | S. cerevisiae deletion strains, locus YPR119W, strain clb2, active compounds read low 0.998 | S. cerevisiae deletion strains, locus YPR141C, strain kar3, active compounds read low 1.01 | S. cerevisiae deletion strains, locus YPR163C, strain tif3, active compounds read low 0.998 | S. cerevisiae deletion strains, locus YPR167C, strain met16, active compounds read low 0.997 | S. cerevisiae deletion strains, strain wtn01, active compounds read low 0.997 | S. cerevisiae strains, strain wild type, active compounds read low 1.01
